In the supplement of paper PMC10849652:
The full data set covers some 7,900 targets. This sample favours those with a hit. About 0.6% of all pairs of compound and target were hits.

compound: C1=CC(=C(C=C1Cl)C2=NC3=NC=CN=C3C(=N2)NC4=CC=NC=C4)F; assay: log2 fold change, soluble protein after heating vs DMSO (PISA); higher = thermal stabilisation; K562 cells, 10 uM, 30 min; active = over 0.2 and 3.5 SD of the protein, either way, in both replicates (recomputed)
Method in brief: (§1)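 Soluble protein was defined as the supernatant after 21,000xg for 90 min. It came from K562 cells at 2×10^6 cells/mL given 10 μM compound for 30 min, heated in aliquots for 3 min across 48°C-58°C, pooled, and extracted in PBS with 0.5% NP-40 at 4°C, and was quantified by TMTpro 16plex LC-MS/MS with equalised channel sums. Thermal stability against control samples, from duplicates, is reported as log2 fold change.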

UniProt Q9UPN7, sequence (Q9UPN7 whole entry, looked up): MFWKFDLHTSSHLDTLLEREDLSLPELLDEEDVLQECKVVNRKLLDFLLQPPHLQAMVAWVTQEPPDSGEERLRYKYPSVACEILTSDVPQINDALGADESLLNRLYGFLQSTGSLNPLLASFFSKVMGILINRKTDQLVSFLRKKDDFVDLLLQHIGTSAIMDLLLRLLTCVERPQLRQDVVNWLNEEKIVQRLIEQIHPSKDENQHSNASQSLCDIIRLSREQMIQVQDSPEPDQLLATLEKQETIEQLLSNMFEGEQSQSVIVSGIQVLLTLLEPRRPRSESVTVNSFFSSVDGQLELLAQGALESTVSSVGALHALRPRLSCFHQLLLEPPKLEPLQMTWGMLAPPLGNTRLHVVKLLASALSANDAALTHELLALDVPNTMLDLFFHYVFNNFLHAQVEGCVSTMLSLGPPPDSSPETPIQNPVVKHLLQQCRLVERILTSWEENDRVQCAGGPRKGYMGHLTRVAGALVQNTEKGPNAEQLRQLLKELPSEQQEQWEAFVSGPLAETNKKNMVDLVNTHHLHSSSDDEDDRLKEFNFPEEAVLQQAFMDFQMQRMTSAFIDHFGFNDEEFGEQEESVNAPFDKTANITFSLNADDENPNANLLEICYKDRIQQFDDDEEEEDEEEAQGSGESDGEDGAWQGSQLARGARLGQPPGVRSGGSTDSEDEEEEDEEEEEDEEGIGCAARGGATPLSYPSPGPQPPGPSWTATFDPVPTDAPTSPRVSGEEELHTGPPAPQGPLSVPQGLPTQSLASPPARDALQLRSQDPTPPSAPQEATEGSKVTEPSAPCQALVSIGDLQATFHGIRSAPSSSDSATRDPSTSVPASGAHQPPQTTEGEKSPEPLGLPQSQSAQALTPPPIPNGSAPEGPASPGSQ
UniProt P35227, sequence (P35227 whole entry, looked up): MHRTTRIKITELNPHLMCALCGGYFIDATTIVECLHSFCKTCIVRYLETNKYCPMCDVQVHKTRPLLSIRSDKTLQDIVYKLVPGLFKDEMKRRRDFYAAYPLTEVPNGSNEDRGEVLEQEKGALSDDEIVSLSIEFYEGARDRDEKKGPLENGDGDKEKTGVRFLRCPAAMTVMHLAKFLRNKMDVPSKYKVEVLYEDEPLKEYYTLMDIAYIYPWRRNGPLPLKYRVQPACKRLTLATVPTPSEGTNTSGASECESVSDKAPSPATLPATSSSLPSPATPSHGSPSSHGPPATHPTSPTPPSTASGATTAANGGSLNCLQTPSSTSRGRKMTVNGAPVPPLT
UniProt Q8WUK0, sequence (Q8WUK0 whole entry, looked up): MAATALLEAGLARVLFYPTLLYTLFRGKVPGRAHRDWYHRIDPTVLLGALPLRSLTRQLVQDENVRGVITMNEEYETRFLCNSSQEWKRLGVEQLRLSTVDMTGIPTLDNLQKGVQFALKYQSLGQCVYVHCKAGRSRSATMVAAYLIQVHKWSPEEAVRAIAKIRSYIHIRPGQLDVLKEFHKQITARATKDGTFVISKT
UniProt Q12974, sequence (Q12974 whole entry, looked up): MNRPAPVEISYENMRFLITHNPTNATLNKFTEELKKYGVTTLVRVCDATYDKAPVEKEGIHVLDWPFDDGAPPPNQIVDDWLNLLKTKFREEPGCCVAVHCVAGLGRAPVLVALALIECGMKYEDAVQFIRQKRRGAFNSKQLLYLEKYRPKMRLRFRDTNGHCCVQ
UniProt O43164, sequence (O43164 whole entry, looked up): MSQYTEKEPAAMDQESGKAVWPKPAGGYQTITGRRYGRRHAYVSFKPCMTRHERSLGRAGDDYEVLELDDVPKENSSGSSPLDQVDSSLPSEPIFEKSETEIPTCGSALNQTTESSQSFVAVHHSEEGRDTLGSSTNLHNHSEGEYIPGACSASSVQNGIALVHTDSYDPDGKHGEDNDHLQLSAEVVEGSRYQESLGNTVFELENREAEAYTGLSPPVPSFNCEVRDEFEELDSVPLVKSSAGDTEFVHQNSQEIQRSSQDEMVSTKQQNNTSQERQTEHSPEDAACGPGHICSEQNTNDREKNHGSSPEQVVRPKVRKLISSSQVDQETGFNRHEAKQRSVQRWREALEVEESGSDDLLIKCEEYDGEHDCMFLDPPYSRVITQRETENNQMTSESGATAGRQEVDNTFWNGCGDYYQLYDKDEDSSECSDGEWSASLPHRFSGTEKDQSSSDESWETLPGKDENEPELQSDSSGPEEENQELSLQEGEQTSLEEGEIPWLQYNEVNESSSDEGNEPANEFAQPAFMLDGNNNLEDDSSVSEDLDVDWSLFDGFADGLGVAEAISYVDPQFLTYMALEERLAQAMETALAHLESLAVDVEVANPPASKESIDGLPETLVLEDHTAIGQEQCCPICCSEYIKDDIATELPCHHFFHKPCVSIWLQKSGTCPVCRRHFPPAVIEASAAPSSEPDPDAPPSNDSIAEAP
UniProt Q5VTL8, sequence (Q5VTL8 whole entry, looked up): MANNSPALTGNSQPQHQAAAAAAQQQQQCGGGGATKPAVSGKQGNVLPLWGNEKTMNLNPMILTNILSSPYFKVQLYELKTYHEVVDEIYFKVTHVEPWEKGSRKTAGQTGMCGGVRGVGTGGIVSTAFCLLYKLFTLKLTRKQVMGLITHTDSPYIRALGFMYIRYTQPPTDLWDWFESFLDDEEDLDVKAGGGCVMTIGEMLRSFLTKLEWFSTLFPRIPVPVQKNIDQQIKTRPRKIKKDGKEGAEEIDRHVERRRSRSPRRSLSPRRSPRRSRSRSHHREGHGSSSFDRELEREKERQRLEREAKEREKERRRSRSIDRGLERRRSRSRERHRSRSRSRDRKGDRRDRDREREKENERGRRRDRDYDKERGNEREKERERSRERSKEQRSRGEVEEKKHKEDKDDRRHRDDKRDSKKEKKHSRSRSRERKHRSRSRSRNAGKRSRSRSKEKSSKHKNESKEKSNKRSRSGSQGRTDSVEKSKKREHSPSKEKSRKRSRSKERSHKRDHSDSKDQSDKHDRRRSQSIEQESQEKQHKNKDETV
UniProt O60256, sequence (O60256 whole entry, looked up): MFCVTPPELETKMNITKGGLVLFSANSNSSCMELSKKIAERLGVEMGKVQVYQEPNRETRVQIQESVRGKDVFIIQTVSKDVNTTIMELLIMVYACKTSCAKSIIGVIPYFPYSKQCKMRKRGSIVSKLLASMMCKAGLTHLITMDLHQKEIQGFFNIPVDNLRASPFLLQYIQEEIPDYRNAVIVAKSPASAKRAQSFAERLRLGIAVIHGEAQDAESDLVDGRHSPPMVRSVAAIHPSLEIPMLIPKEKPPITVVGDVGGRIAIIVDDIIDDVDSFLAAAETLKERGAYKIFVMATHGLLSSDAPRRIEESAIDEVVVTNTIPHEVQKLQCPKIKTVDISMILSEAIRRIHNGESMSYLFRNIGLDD
UniProt O00231, sequence (O00231 whole entry, looked up): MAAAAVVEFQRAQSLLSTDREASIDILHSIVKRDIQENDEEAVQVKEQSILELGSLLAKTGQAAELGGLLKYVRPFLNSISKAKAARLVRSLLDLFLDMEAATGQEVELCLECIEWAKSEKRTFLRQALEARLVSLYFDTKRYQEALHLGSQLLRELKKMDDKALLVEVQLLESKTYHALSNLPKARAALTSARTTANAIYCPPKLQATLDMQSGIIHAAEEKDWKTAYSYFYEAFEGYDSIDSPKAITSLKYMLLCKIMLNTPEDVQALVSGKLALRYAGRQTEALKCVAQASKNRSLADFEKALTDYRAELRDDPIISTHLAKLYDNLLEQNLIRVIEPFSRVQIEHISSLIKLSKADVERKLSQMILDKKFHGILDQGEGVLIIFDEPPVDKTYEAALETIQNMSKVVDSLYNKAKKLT
UniProt Q99541, sequence (Q99541 whole entry, looked up): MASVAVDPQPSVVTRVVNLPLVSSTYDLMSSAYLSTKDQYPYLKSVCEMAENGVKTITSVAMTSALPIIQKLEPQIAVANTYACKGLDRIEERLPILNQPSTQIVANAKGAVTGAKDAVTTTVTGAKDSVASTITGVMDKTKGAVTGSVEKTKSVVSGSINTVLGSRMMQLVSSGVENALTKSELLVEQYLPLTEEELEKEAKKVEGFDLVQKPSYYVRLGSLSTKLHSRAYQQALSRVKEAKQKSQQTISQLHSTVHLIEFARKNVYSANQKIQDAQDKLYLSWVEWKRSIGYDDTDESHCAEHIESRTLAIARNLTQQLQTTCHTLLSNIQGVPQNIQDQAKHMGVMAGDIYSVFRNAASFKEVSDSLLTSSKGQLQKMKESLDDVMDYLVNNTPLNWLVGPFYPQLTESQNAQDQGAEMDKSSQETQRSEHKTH
UniProt P31321, sequence (P31321 whole entry, looked up): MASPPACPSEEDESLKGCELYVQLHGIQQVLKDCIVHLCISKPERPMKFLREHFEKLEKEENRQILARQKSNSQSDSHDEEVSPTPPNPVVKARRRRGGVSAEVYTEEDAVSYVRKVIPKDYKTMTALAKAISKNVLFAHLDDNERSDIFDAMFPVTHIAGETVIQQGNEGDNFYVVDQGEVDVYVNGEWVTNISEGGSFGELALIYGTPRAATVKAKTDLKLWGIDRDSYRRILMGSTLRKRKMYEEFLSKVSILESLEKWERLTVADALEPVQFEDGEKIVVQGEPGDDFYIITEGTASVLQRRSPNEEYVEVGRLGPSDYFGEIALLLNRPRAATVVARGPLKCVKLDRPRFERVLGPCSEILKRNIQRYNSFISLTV
UniProt P25788, sequence (P25788 whole entry, looked up): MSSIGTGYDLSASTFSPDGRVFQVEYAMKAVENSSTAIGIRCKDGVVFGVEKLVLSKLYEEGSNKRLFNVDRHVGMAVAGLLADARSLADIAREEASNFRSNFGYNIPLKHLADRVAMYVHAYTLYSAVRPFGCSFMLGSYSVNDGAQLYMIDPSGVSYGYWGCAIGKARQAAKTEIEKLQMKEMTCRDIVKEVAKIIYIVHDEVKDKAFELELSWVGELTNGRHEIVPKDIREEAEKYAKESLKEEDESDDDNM
UniProt P06454, sequence (P06454 whole entry, looked up): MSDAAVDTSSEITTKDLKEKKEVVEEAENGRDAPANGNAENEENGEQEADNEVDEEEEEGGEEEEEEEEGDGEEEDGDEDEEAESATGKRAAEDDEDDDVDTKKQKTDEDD

log2 fold change, inactive:
PLIN2 (UniProt Q99541) 0.043
PCGF2 (UniProt P35227) 0.001
PRKAR1B (UniProt P31321) -0.036
PSMB6 (UniProt P28072) -0.024
PGGHG (UniProt Q32M88) 0.024
PTGFRN (UniProt Q9P2B2) 0.021
PLCL1 (UniProt Q15111) 0.117
PURA (UniProt Q00577) -0.319
PPT1 (UniProt P50897) 0.018
PKN2 (UniProt Q16513) -0.019
PTPMT1 (UniProt Q8WUK0) 0.202
PTMA (UniProt P06454) 0.192
POGLUT1 (UniProt Q8NBL1) -0.041
POLR2C (UniProt P19387) -0.006
PRPF38B (UniProt Q5VTL8) -0.049
PSMA3 (UniProt P25788) 0.016
PJA2 (UniProt O43164) -0.049
PTP4A2 (UniProt Q12974) 0.134
PCYT1B (UniProt Q9Y5K3) -0.043
PPP1R14A (UniProt Q96A00) 0.004
PIK3CB (UniProt P42338) 0.002
POLD3 (UniProt Q15054) 0.048
PSMD11 (UniProt O00231) -0.039
PMM1 (UniProt Q92871) 0.004
PIP4P2 (UniProt Q8N4L2) 0.026
PIGT (UniProt Q969N2) 0.002
POLR2I (UniProt P36954) 0.108
PPP6R1 (UniProt Q9UPN7) 0.013
PRKCQ (UniProt Q04759) 0.024
POLR1A (UniProt O95602) 0.031
PRPSAP2 (UniProt O60256) -0.017
PSME4 (UniProt Q14997) -0.028
PPM1G (UniProt O15355) 0.009
PRKAR2B (UniProt P31323) -0.082
PKN1 isoform 2 (UniProt Q16512) 0.064
PRCP (UniProt P42785) 0.049

compound: C1=CC(=CC=C1C2=NC3=C(N2)C=C(C=C3)C(=O)N)OC4=CC=C(C=C4)Cl; assay: as above
Method in brief: as §1

log2 fold change, inactive:
PLIN2 (UniProt Q99541) -0.038
PCGF2 (UniProt P35227) -0.013
PRKAR1B (UniProt P31321) 0.013
PSMB6 (UniProt P28072) -0.001
PGGHG (UniProt Q32M88) 0.002
PTGFRN (UniProt Q9P2B2) 0
PLCL1 (UniProt Q15111) 0.095
PURA (UniProt Q00577) 0.101
PPT1 (UniProt P50897) -0.003
PKN2 (UniProt Q16513) -0.075
PTPMT1 (UniProt Q8WUK0) 0.053
PTMA (UniProt P06454) 0.005
POGLUT1 (UniProt Q8NBL1) -0.004
POLR2C (UniProt P19387) -0.051
PRPF38B (UniProt Q5VTL8) 0.082
PSMA3 (UniProt P25788) 0.028
PJA2 (UniProt O43164) 0.018
PTP4A2 (UniProt Q12974) 0.049
PCYT1B (UniProt Q9Y5K3) 0.023
PPP1R14A (UniProt Q96A00) 0.063
PIK3CB (UniProt P42338) -0.022
POLD3 (UniProt Q15054) -0.031
PSMD11 (UniProt O00231) 0.007
PMM1 (UniProt Q92871) 0.065
PIP4P2 (UniProt Q8N4L2) 0.039
PIGT (UniProt Q969N2) 0.034
POLR2I (UniProt P36954) 0.068
PPP6R1 (UniProt Q9UPN7) -0.004
PRKCQ (UniProt Q04759) 0.03
POLR1A (UniProt O95602) 0.058
PRPSAP2 (UniProt O60256) -0.028
PSME4 (UniProt Q14997) 0.065
PPM1G (UniProt O15355) -0.017
PRKAR2B (UniProt P31323) 0.16
PKN1 isoform 2 (UniProt Q16512) 0.055
PRCP (UniProt P42785) -0.025
